About 2,000 (36%) of roughly 5,500 compounds were called active. About 18% were inconclusive and are not listed. Cut-off read from the data, not from the text of the source: active = normalized growth mostly below about 0.91 (no sharp cut-off); inconclusive = no clear call, values can overlap the other calls; inactive = mostly above about 0.92. This is one part of the list.
Test: chemical genetic growth profiling, strain panel (AID 1159580);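 note: tested at 20 µM; growth read once vehicle control cultures reached saturation at 30 °C; 1 = growth at the plate median or of vehicle wells; lower values mean less growth of the strain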
Conditions: S. cerevisiae deletion strains, growth OD

Measured: normalized growth

CCCCCCCCCCCCCC(=O)OC1C(C)C2(O)C(C=C(CO)CC3(O)C(=O)C(C)=CC32)C2C(C)(C)C12OC(C)=O (centres undefined)
inactive: locus YAL013W, strain DEP1, active compounds read low 1 | locus YAL021C, strain ccr4, active compounds read low 0.982 | locus YAL026C, strain drs2, active compounds read low 0.985 | locus YAL030W, strain snc1, active compounds read low 0.991 | locus YBL061C, strain skt5, active compounds read low 0.981 | locus YBR009C, strain hhf1, active compounds read low 0.965 | locus YBR021W, strain FUR4, active compounds read low 0.988 | locus YBR023C, strain chs3, active compounds read low 0.97 | locus YBR171W, strain sec66, active compounds read low 0.981 | locus YBR229C, strain ROT2, active compounds read low 1.02 | locus YBR231C, strain swc5, active compounds read low 0.98 | locus YBR279W, strain paf1, active compounds read low 0.988 | locus YCL011C, strain gbp2, active compounds read low 0.98 | locus YCL016C, strain dcc1, active compounds read low 0.996 | locus YCL029C, strain bik1, active compounds read low 0.996 | locus YCL061C, strain MRC1, active compounds read low 0.987 | locus YCL069W, strain vba3, active compounds read low 0.986 | locus YCR088W, strain abp1, active compounds read low 0.989 | locus YDL005C, strain med2, active compounds read low 0.988 | locus YDL035C, strain GPR1, active compounds read low 1.06 | locus YDL040C, strain nat1, active compounds read low 0.979 | locus YDL074C, strain BRE1, active compounds read low 1.04 | locus YDL101C, strain DUN1, active compounds read low 1.01 | locus YDL134C, strain PPH21, active compounds read low 1.01 | locus YDL185W, strain tfp1, active compounds read low 1.01 | locus YDL192W, strain arf1, active compounds read low 0.997 | locus YDR001C, strain nth1, active compounds read low 0.978 | locus YDR069C, strain doa4, active compounds read low 0.985 | locus YDR101C, strain arx1, active compounds read low 0.996 | locus YDR137W, strain rgp1, active compounds read low 0.97 | locus YDR150W, strain NUM1, active compounds read low 1 | locus YDR159W, strain sac3, active compounds read low 0.969 | locus YDR162C, strain NBP2, active compounds read low 1.03 | locus YDR195W, strain ref2 0.96 | locus YDR297W, strain sur2, active compounds read low 0.985 | locus YDR318W, strain mcm21, active compounds read low 0.985 | locus YDR334W, strain swr1, active compounds read low 0.989 | locus YDR335W, strain msn5, active compounds read low 0.987 | locus YDR388W, active compounds read low 0.99 | locus YDR392W, strain spt3, active compounds read low 0.919 | locus YDR502C, strain sam2, active compounds read low 1 | locus YEL003W, strain gim4, active compounds read low 0.982 | locus YEL037C, strain rad23, active compounds read low 0.978 | locus YEL061C, strain CIN8 (second series), active compounds read low 0.976 | locus YEL061C, strain CIN8, active compounds read low 1.01 | locus YER015W, strain faa2, active compounds read low 0.986 | locus YER016W, strain bim1, active compounds read low 0.98 | locus YER110C, active compounds read low 0.994 | locus YER111C, strain swi4, active compounds read low 0.965 | locus YER155C, strain BEM2 (second series), active compounds read low 0.987 | locus YER155C, strain BEM2, active compounds read low 0.996 | locus YER167W, strain BCK2, active compounds read low 0.988 | locus YFR010W, strain ubp6, active compounds read low 0.977 | locus YGL078C, strain dbp3, active compounds read low 0.99 | locus YGL086W, strain mad1, active compounds read low 0.978 | locus YGL167C, strain pmr1, active compounds read low 0.989 | locus YGL173C, strain kem1, active compounds read low 0.984 | locus YGL227W, strain vid30, active compounds read low 0.979 | locus YGL240W, strain doc1, active compounds read low 0.976 | locus YGL248W, strain PDE1, active compounds read low 1.02 | locus YGL253W, strain hxk2, active compounds read low 0.98 | locus YGR078C, strain PAC10, active compounds read low 1.03 | locus YGR135W, strain pre9, active compounds read low 1.01 | locus YGR229C, strain SMI1, active compounds read low 1.02 | locus YGR252W, strain gcn5, active compounds read low 1.04 | locus YHR013C, strain ard1, active compounds read low 0.934 | locus YHR027C, strain rpn1, active compounds read low 0.994 | locus YHR030C, strain SLT2, active compounds read low 0.995 | locus YHR079C, strain IRE1 (second series), active compounds read low 0.992 | locus YHR094C, strain hxt1, active compounds read low 0.994 | locus YHR129C, strain ARP1, active compounds read low 0.997 | locus YHR142W, strain chs7, active compounds read low 0.952 | locus YHR200W, strain rpn10, active compounds read low 0.989 | locus YIL066C, strain RNR3, active compounds read low 1.01 | locus YIL073C, strain SPO22, active compounds read low 0.986 | locus YIL125W, strain kgd1, active compounds read low 0.991 | locus YIR030C, strain dcg1, active compounds read low 0.994 | locus YJL092W, strain hpr5, active compounds read low 0.984 | locus YJL095W, strain BCK1 (second series), active compounds read low 0.99 | locus YJL095W, strain BCK1, active compounds read low 1 | locus YJL115W, strain asf1, active compounds read low 0.979 | locus YJL129C, strain trk1, active compounds read low 0.962 | locus YJL134W, strain LCB3, active compounds read low 0.992 | locus YJL154C, strain vps35, active compounds read low 0.986 | locus YJL164C, strain tpk1, active compounds read low 1.01 | locus YJL166W, strain qcr8, active compounds read low 0.981 | locus YJL168C, strain set2, active compounds read low 0.993 | locus YJL187C, strain SWE1 (second series), active compounds read low 1.02 | locus YJL187C, strain SWE1, active compounds read low 0.99
